Compounds without any hit were thinned out: in the full panel of roughly 79,000, 15% have a hit. Values without a mark were called inactive. Activity calls are given as the source filed them. Cut-off read from the data, not from the text of the source: active = growth inhibition above about 70%; inactive = the rest.
Assay: NCI Yeast Anticancer Drug Screen. Data for the mlh1 rad18 strain (AID 175)
Details: S. cerevisiae mlh1 rad18 strain growth inhibition; at 5.0 µM (retest, dose inferred, filed as 0.5); hits give high values
Procedure, shortened: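 In this whole-cell yeast screen, a strain with altered DNA damage repair is challenged with compound, and its growth is measured against matched vehicle-treated controls.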

Compound	growth inhibition
CCCNC(=O)OCc1ccc(NCCN(CC)CC)c2c(=O)c3ccccc3sc12	3%
COc1cc(C(c2cc3c(cc2O)OCO3)N2CCCCC2)cc(OC)c1OC (stereo not given)	-6%
Cc1cc2c(cc1Cl)Sc1nnc(C)n1S2(=O)=O	9%
O=C(Oc1cccc2cccnc12)c1ccccc1	7%
CCCCCCN(CCCCCC)CCC(=O)c1ccc2cc(Br)c3ccccc3c2c1	43%
Cc1c2cc(Cl)ccc2cc2c1ccc1ccccc12	-4%
O=C1OC(CCCl)(c2ccccc2)CC1CN1CCOCC1 (stereo not given)	-7%
CCOC(=N)CCCSSc1ccc(N=[N+]=[N-])cc1	-3%
Cc1[nH]c2ccccc2c1/C=C1\C(=O)C2CCC1C2 (stereo not given)	-14%
O=C(O)c1ccc2c3c(ncnc13)-c1ccccc1C2=O	28%
CCNCCNc1cc(O)c2c(c1O)C(=O)c1ccccc1C2=O	91% (active)
Nc1nc(N)c2nc(CNc3ccc(C(=O)NC(CCC(=O)O)C(=O)O)cc3)cnc2n1 (stereo not given)	-1%
COc1ccccc1OC(=O)Oc1ccccc1OC	-4%
NNC(=O)c1c(SCc2ccccc2)nc2c3ccccc3ccn12	33%
N#CC1Oc2ccccc2N1C(=O)c1ccccc1 (stereo not given)	2%
O=C1C2=Cc3ccccc3CCN2c2ccccc21	2%
Cc1cc([N+](=O)[O-])cc(Cl)c1O	-58%
Cc1c(Cl)cccc1N=NC(=O)NNc1cccc(Cl)c1C	1%
CCC[CH2][Sn]1([CH2]CCC)[O]C(=O)CN=Cc2c(ccc3ccccc23)[O]1	67%
Oc1ccc(/C=N/NC(=S)Nc2ccccc2)nc1	0%

Compound	growth inhibition
CN(C)COC(=S)SCN(C)C	96% (active)
Cc1cc2cc3c(c(C(=O)O)c2o1)C(=O)c1ccc2ccccc2c1C3	20%
O=C1CC(=S)NC(=S)N1	-3%
O=[N+]([O-])c1cc(I)c(O)c(/C=N/NS(=O)(=O)c2ccc(Cl)cc2)c1	-2%
CCC1CCC(CC)C1=O (stereo not given)	-2%
Cc1cc(O)c2c(c1)C(=O)c1c(c(O)cc(O)c1-c1c(O)cc(O)c3c1C(=O)c1cc(C)cc(O)c1C3=O)C2=O	-8%
CCC(=O)Sc1ccccc1C(=O)Nc1ccc(Cl)cc1	29%
COc1cccc(CC2N(S(=O)(=O)c3ccc(C)cc3)CCC23C(=O)Nc2ccccc23)c1OC (stereo not given)	3%
Cc1occc1C(=S)Nc1ccc(Cl)c(C(=O)OCC(C)C)c1	33%
CCOC(=O)c1ccc([N+](=O)[O-])o1	2%
Nc1ccc(S(=O)(=O)O)c2cccc(S(=O)(=O)O)c12	-1%
Cn1c2ccccc2c2nnc(N/N=C/c3ccccn3)nc21	22%
C#CC(NCCC(C)CC(C)(C)C)C(C)C (stereo not given)	-3%
C/C(=N/Nc1ccccc1)C(=O)O	28%
CCCCCCCCCCCCCCOC(=O)C(N)Cc1ccc(O)cc1 (stereo not given)	7%
O=C(Nc1ccc(S(=O)(=O)NC2CCCCC2)cc1)OCc1ccccc1	91% (active)
NC1CCCCC1N.O=S(=O)([O-])CCCN1CCN(CCO)CC1.O=S(=O)([O-])CCCN1CCN(CCO)CC1.[Pt+4]	16%
CCCCCCCNc1ccc2c(cc1=O)C(NC(C)=O)CCc1cc(OC)c(OC)c(OC)c1-2 (stereo not given)	13%
Cc1ccc(NC(=O)c2cc3ccccc3c(N=Nc3cc(S(=O)(=O)O)ccc3O)c2O)c(C)c1	57%
O=C(O)/C(Cl)=C(\Cl)C(=O)Nc1cccc(C(F)(F)F)c1	49%
